Experimental data from PubChem BioAssay.
The source made the active and inactive calls.

These molecules were tested against Dihydroorotate dehydrogenase (quinone), mitochondrial (Plasmodium falciparum (isolate 3D7)) (UniProt Q08210) (assay: PfDHODH enzyme inhibitors, primary screen, biochemical, C-terminal His tag, absorbance 600 nm (AID 1175;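 further: recombinant parasite enzyme with a five histidine tag at its C terminus; test concentration not given here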)). Settings: DCIP absorbance 600 nm, higher = more signal, called active from +8 up or from −8 down.
Sequence of Dihydroorotate dehydrogenase (quinone), mitochondrial (Plasmodium falciparum (isolate 3D7)) (Q08210 whole entry, looked up): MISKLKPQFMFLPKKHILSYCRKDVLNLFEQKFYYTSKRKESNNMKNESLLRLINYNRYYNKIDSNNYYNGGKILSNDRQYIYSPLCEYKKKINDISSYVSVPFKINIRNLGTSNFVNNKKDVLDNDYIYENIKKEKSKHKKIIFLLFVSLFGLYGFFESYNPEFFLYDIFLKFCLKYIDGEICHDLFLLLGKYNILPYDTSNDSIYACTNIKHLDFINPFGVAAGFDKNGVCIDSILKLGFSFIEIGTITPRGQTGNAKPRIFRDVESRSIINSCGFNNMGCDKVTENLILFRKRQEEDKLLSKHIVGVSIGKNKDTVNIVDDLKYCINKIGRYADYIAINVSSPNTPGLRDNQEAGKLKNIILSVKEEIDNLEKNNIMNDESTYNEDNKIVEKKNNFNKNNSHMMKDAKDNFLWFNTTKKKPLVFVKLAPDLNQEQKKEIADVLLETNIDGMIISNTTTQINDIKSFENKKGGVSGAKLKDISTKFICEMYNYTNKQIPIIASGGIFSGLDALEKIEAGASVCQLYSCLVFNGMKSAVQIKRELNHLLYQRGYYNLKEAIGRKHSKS

Row | SMILES | composite z-score
1 | CN(C)C(=O)[C@@]1(CCS(=O)(=O)c2ccccc2)N=C(c2ccc(OCCCO)cc2)O[C@H]1c1ccccc1CN=[N+]=[N-] | 0.307 (inactive)
2 | Cc1ccc(S[C@]2(C(=O)NCc3ccccc3)CC(=O)N(C3Cc4ccccc4C3)[C@@H]2c2ccc(CO)cc2I)cc1 | -1.29 (inactive)
3 | C=C(C)[C@@H]1CC=C(C(O)C2C=CC3C(=O)N(C4CCCCC4)C(=O)C3N2Nc2ccc(OC)cc2)CC1 (some centres undefined) | -0.157 (inactive)
4 | CC(C)(C)N1CC=CC23O[C@@H]4C=CCCOC(=O)C4[C@H]2C(=O)N(CCCO)[C@@H]3C1=O (some centres undefined) | -3.53 (inactive)
5 | CN(C)C(=O)[C@]1(Cc2ccccc2N=[N+]=[N-])N=C(c2ccc(OCCCO)cc2)O[C@@H]1c1ccccc1CN=[N+]=[N-] | -0.106 (inactive)
6 | COC(=O)[C@@]1(Cc2ccc(OC)cc2)[C@H]2c3cc(C(=O)N4CCCC4)n(Cc4ccc(C)o4)c3C[C@H]2CN1C(=O)c1ccccc1 | -1.53 (inactive)
7 | [N-]=[N+]=NCc1ccccc1C[C@]1(C(=O)NCCN2CCOCC2)N=C(c2ccc(OCCCO)cc2)O[C@H]1c1ccccc1 | -0.603 (inactive)
8 | CCCCCCC#C[Si](O[C@H](c1ccccc1)c1cn(Cc2cccc(Cl)c2)nn1)(C(C)C)C(C)C | -0.0872 (inactive)
9 | COCCOC(=O)N1C(=O)[C@@]2(c3cc(C#CC4(O)CCCCCC4)ccc31)[C@H](C(=O)N1CCN(c3ncccn3)CC1)[C@H]1C(=O)O[C@H](c3ccccc3)[C@H](c3ccccc3)N1[C@@H]2c1ccc(O)cc1 | 0.59 (inactive)
